# Bioassay records (PubChem)
# NALP1 yeast inh – inhibitors of NALP1 inflammasome in yeast | S. cerevisiae NALP1/ASC/caspase-1 growth, X-gal OD620, 72 h | actives 0.61% (n = 280,000) | AID 2071 | inhibition, % at 10 µM; in the data active = inhibition mostly above about 24%, no sharp cut-off; inactive = mostly below about 32%
# NALP3 yeast inh – NALP3 inhibition in yeast; inhibition, % at 10 µM; actives 0.39% (n = 330,000); Yeast reconstituted NLRP3/ASC/caspase-1, beta-gal luminescence, 24 h;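 active = inhibition of 50% or more; inactive = inhibition below 50%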
# tim23-1 inh – growth inhibitors of tim23-1 mutant yeast. actives 1.3% (n = 330,000). inhibition, % at 20 µM. S. cerevisiae tim23-1 growth, BacTiter-Glo luminescence, 24 h;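 active = growth inhibition of the mutant yeast at or above 50%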;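 also: temperature-sensitive mutant grown at 25 °C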
# tim10-1 inh – growth inhibitors of tim10-1 mutant yeast; S. cerevisiae tim10-1 ts strain growth, BacTiter-Glo, 24 h; inhibition, % at 20 µM; actives 2.2% (n = 330,000);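 active = inhibition of at least 40%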;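 also: mutant grown at 25 °C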
# V-ATPase pHluor – alters yeast V-ATPase proton transport. S. cerevisiae, pHLuorin cytosolic pH fluorescence. response, % at 10 µM. actives 0.37% (n = 350,000). AID 504577; in the data active = response mostly above about 7.3%, no sharp cut-off; inactive = mostly below about 5.4%; also: actives read high
# TIM10 inh – growth inhibitors of TIM10 yeast strain | actives 1.4% (n = 330,000) | S. cerevisiae TIM10 strain growth, BacTiter-Glo luminescence, 24 h | AID 463195 | inhibition, % at 10 µM;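 active = inhibition of 40% or more at the single tested concentration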;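 also: wild-type TIM10 isogenic control strain grown at permissive 25 °C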
# tim10-1 conf – tim10-1 yeast growth inhibition, confirmed | shares compounds with tim10-1 inh | S. cerevisiae tim10-1 ts strain growth, BacTiter-Glo, 24 h | inhibition, % at 20 µM | actives 56% (n = 7,400);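 active = inhibition of yeast growth at or above a set limit in either of two repeat tests at 20 µM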;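 also: tim10-1 mutant grown at permissive 25 °C to find synthetic lethal compounds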
# A number is an active result; 0 = inactive; - = no result given. An excerpt weighted towards active compounds, which were near 4.2% of everything screened.
SMILES,NALP1 yeast inh,NALP3 yeast inh,tim23-1 inh,tim10-1 inh,V-ATPase pHluor,TIM10 inh,tim10-1 conf
CC(=O)C1=C(c2ccccc2)OC(N)=C(C#N)C1c1ccccc1C (stereo unspecified),0,0,0,44.9,0,0,0
Cc1cc(Nc2ccccc2)c2c([N+](=O)[O-])c(C)cc(C)c2n1,-,0,0,40.9,0,0,0
CCOc1ccc(-c2nc(N)ncc2-c2ccc(OC)cc2)c(O)c1,0,0,0,0,0,0,-
O=S(=O)(c1cccc(COc2c(Cl)cccc2Cl)c1)N1CCOCC1,-,0,0,40.2,0,0,0
CCOc1ccc(C(=O)NCC(=O)N2CC=C(c3ccccc3)CC2)cc1OCC,-,0,0,0,0,0,-
CC[C@@H]1C(c2cccc(Cl)c2)=NN(c2ccc(Br)cc2)[C@H]1C(=O)N1CCOC1=O,-,-,0,0,0,0,-
CC(C)Oc1ccc(C(CC(=O)NCc2ccco2)c2ccccc2)cc1 (stereo unspecified),0,0,0,40,0,0,0
NC(=S)N1OC[C@@H]2COc3ccc4ccccc4c3[C@@H]21,0,0,0,40.6,0,0,0
NC(=O)[C@@H]1CCCNc2c(I)cc([N+](=O)[O-])cc2C(=O)N[C@@H](CO)C(=O)N[C@@H](Cc2ccc(O)cc2)C(=O)N1,0,0,0,0,0,0,-
O=C(CSc1nnnn1-c1ccccc1)Nc1nc(-c2ccccc2)ns1,-,0,0,0,0,0,-
O=C(NCc1ccco1)c1cc(-c2cccc(Cl)c2)on1,0,0,0,0,0,0,-
CCc1n[nH]c(=S)n1/N=C/c1ccc(-c2ccc(Br)cc2)o1,-,0,0,0,0,0,-
CCOc1ccc(Nc2ncnc3c2cnn3Cc2ccccc2)cc1,0,0,0,41.0,0,0,36.9
Cc1ccc(-c2noc(CN3CCN(C(c4ccccc4)c4ccccc4)CC3)n2)cc1,0,0,0,41.3,0,0,0
Cc1cc(C)c2cc(C#N)c(N3CCCN(C(=S)NCCCN(C)C)CC3)nc2c1,0,0,0,40.2,0,0,30.6
O=[N+]([O-])c1cc(/C=N\O)ccc1Oc1ccc(F)cc1,0,0,0,46,0,0,0
Cn1cc(C(C[N+](=O)[O-])c2ccccc2)c2ccccc21 (stereo unspecified),0,0,0,40,0,0,49
CCc1nnc(NC(=O)Cn2nc(-c3ccccc3OC)ccc2=O)s1,0,0,0,0,0,0,-
Cc1cccc(/C=N/NC(=O)c2ccc(NC(=O)c3ccc(Cl)cc3)cc2)n1,0,0,0,96.4,0,0,0
Cc1ccc(C(C)C)c(OCC(=O)Nn2c(=O)[nH]c3ccccc3c2=O)c1,0,0,0,0,0,0,-
O=C1C=C(NC(=O)Nc2ccc(Cl)c(Cl)c2)CCC1,0,0,0,43,0,0,46
CC1CCCN(c2ncnc3c2cnn3-c2ccc(Cl)cc2)C1 (stereo unspecified),0,0,0,0,0,0,-
O=C(NC1CCCC1)c1sc(=S)n2c1[nH]c(=O)c1ccccc12,0,0,0,46.8,0,0,0
COc1ccc([N+](=O)[O-])cc1NS(=O)(=O)c1cc(C(=O)O)ccc1OC,0,0,0,0,0,0,-
CCOC(=O)c1cc(C)n(CCc2ccccc2)c1C,0,0,0,0,0,0,-
SMILES,NALP1 yeast inh,NALP3 yeast inh,tim23-1 inh,tim10-1 inh,V-ATPase pHluor,TIM10 inh,tim10-1 conf
CCOC(=O)c1c(N)sc2c(OC)c(Br)ccc12,0,0,0,58,0,0,45
CCOC(=O)c1c(N2C(=O)C3CC(C)=C(C)CC3C2=O)sc(C)c1C (stereo unspecified),0,0,0,40.3,0,0,0
Nc1ccc(Nc2ccccc2N)cc1,0,0,0,0,0,0,-
Cc1c(Cl)cccc1NC(=S)N1CCc2ccccc2C1,0,0,0,51.2,0,0,0
COc1ncnc2sc(-c3ccccc3)cc12,0,0,0,0,0,0,-
S=C(NCC1CCCO1)Nc1ccc(Cl)c(Cl)c1 (stereo unspecified),0,0,0,41.3,0,0,0
CN(C)S(=O)(=O)c1cccn1-c1ncc(C(F)(F)F)cc1Cl,0,0,0,0,0,0,-
N#Cc1cc(Oc2cccc3cccnc23)c(-n2nnc3ccccc32)cc1C#N,0,0,0,48,0,0,33
